# PLAP act = human PLAP activation | P05187 | purified PLAP enzyme, luminescent substrate read-out; active compounds read high | activation fold at 20 µM | hit rate 1.2% among 96,000; in the data active = activation fold above about 2
# CYP2C9 activ = increases human cytochrome P450 2C9 activity; P11712; recombinant CYP2C9, luciferin-H conversion, luminescence; active compounds read high; factor 1 = untreated enzyme, 0 = blocked; activation factor at 5 µM; hit rate 1.4% among 96,000; AID 1024;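 active = activation factor of 2 or more for CYP2C9 at a 5 µM dose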;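 note: 0 = sulfaphenazole-blocked wells and 1 = vehicle-only wells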
# CYP2C19 inh = human CYP2C19 inhibition; CYP2C19 Supersomes, luciferin-H EGE luminescence, 30 min; hit rate 21% among 96,000; P33261; inhibition, % at 5 µM;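 active = CYP2C19 inhibition above a set limit at 5 µM in the primary screen, cut at about 50% in these data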;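 note: plate controls were negative control wells for no effect and 2.5 mM tranylcypromine positive control for full effect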
# Target sequence (P33261 whole entry, looked up): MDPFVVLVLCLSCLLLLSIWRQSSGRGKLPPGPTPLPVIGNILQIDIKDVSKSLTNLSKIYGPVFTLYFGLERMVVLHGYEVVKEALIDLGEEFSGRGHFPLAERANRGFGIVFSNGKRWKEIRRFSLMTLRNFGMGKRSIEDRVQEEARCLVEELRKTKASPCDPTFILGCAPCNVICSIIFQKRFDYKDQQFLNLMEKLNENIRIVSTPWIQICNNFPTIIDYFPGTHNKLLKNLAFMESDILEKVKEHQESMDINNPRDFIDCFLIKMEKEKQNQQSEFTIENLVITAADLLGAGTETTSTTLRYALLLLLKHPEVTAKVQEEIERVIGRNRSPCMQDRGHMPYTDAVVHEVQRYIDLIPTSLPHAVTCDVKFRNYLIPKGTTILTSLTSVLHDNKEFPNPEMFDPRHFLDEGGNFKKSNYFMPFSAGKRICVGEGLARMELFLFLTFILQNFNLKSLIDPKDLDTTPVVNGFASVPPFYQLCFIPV
# CYP2C9 inhib = inhibitors of human CYP2C9. CYP2C9 Supersomes, luciferin-H conversion, luminescence. inhibition, % at 5 µM. AID 777. P11712. hit rate 20% among 96,000;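 active = blocking of liver enzyme CYP2C9 beyond about 50% at 5 µM, limit read from the data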
# CYP2C19 activ = increases human CYP2C19 enzyme activity. 96,000 tested, under 10 active. activation factor at 5 µM. recombinant CYP2C19, luciferin-H EGE luminescence; active compounds read high; 0 = fully inhibited enzyme, 1 = untreated enzyme;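 active = activation factor of at least 2 at 5 µM in the primary screen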;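 note: 0 = wells with 2.5 mM tranylcypromine and 1 = vehicle-only wells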
# * hit, by the source's call. Hits are enriched below; roughly 31% of the tested compounds scored in any of these assays.
SMILES,PLAP act,CYP2C9 activ,CYP2C19 inh,CYP2C9 inhib,CYP2C19 activ
Cc1ccc(S(=O)(=O)N(C)Cc2cc3ccccc3[nH]c2=O)cc1,0.9,1,22,-4,0.8
COC(=O)C(C(=O)Nc1ccccc1C)C1CCCC1 (stereo not given),0.8,0.9,64*,9,0.4
CCN1C(=O)CC(c2ccco2)Sc2ccccc21 (stereo not given),1.1,0.8,53*,24,0.5
Cc1ccccc1NC(=O)NCCN1C(=O)C2C3C=CC(C3)C2C1=O (stereo not given),1,1,50*,5,0.5
CCCC1(CCC)NC(=O)N(CC(=O)N2CCN(C(=O)c3ccco3)CC2)C1=O,0.9,0.8,-12,20,1.1
Cc1c(NC(=O)C(C)OC(=O)CC2Sc3ccccc3NC2=O)c(=O)n(-c2ccccc2)n1C (stereo not given),1.8,0.5,1,48,1
COc1ccccc1CCNC(=O)C1CCCO1 (stereo not given),1.1,1.2,-4,-17,1
CC(C)c1nc(SCc2ccccn2)c2c(=O)n(C)c(=O)n(C)c2n1,1.2,0.7,1,28,1
O=C(O)c1cccc(Nc2ncnc3ccccc23)c1,0.9,1,17,3,0.8
Cc1cc(CN2C(=O)c3ccccc3C2=O)cc(N2CCOCC2)c1,1.4,1.6,47,-61,0.5
O=C(Nc1ccc(Oc2ccc(Cl)cc2)cc1)c1ncn[nH]1,0.9,1,54*,3,0.5
C/C(=N\NC(=O)c1c(Cl)c(C)nn1C)c1cccc(NC(=O)COc2ccc(Cl)cc2)c1,1.3,0.6,34,40,0.7
C=CCn1c(CSCc2ccc(Cl)cc2)nnc1SCC(=O)NCc1ccccc1,1.7,0.2,87*,81*,0.1
Cc1ccc(S(=O)(=O)/N=C2/NC(=O)/C(=C/c3cccnc3)S2)cc1,1.1,0,68*,98*,0.3
COCCN(C(=O)CN1CCCc2ccccc21)c1c(N)n(Cc2ccccc2)c(=O)[nH]c1=O,1.3,1,-2,-2,1
CC1CCCN(C(=O)CNC(=O)Cn2ccc3ccccc3c2=O)C1 (stereo not given),1.1,1.4,-6,-38,1.1
CC1(C)OC(=O)N(c2ccccc2)C12C=Cc1cc(Br)ccc1O2 (stereo not given),1.1,0.2,83*,85*,0.2
CCCCCCn1c(=O)c(-c2nc3ccccc3c(=O)[nH]2)c(O)c2ccccc21,1.2,1,-14,-5,1.1
Cc1ccc(C(=O)Oc2ccc(C(=O)COC(=O)c3cnccn3)cc2)cc1,0.8,0.9,6,13,0.9
CCOc1ccc(-n2c(SCC)nc3c(c2=O)SCC3)cc1,0.9,1.1,-9,-5,1.1
O=C1c2ccccc2C(=O)N1OCc1ccccc1,1,1.1,56*,-14,0.4
O=C(CSc1nc2ncc(Br)cc2[nH]1)Nc1ccc2c(c1)OCO2,1,0,72*,96*,0.3
CCCCC(=O)Nc1ccc(C(=O)N2CCC(C(=O)OCC)CC2)cc1,1.3,0.5,68*,54*,0.3
O=C(NC1CCCc2ccccc21)C1CCC(CNc2c(N3CCOCC3)c(=O)c2=O)CC1 (stereo not given),1.3,1.1,-18,-5,1.2
C=CCOc1ccc(/C(CC)=N/O)cc1OC,1,1,14,2,0.9
SMILES,PLAP act,CYP2C9 activ,CYP2C19 inh,CYP2C9 inhib,CYP2C19 activ
COC(=O)CC(NC(=O)c1ccco1)c1ccc(C(C)C)cc1 (stereo not given),0.9,0.8,30,23,0.7
c1coc(Cn2c(SCc3nc4ccccc4[nH]3)nnc2-c2cccs2)c1,2.1*,0.1,98*,92*,0
Cc1sc(NC(=O)CN2CCOCC2)nc1-c1ccc2c(c1)CCN2S(=O)(=O)c1ccccc1,1.8,0.9,7,14,0.9
COc1ccccc1NC(=O)C1CCCN(S(=O)(=O)c2cccc3nsnc23)C1 (stereo not given),1.4,0.3,72*,71*,0.3
COc1ccc(-n2c(Cc3cccn3C)nnc2SCC(=O)Nc2ccccc2)cc1,1.4,0.2,25,80*,0.8
O=C(O)c1cccc(NC(=O)C2CC(=O)N(Cc3ccccc3)C2)c1 (stereo not given),1.1,0.9,-2,6,1
CC(C)(C)OC(=O)N1CC2Cc3[nH]c(=O)ccc3C(C2)C1 (stereo not given),1,1,18,-3,0.8
Cc1cc(C)nc(NS(=O)(=O)c2ccc(Br)cc2)n1,1.3,1,20,-4,0.8
CC(C)(C)NC(=O)COC(=O)c1cc(F)c(F)cc1Cl,0.9,1,77*,1,0.2
COCCN1Cc2cccc(C(=O)Nc3cc(C)cc(C)c3)c2C1=O,1,0.6,-1,38,1
Cn1c(=O)oc2cc(S(=O)(=O)Nc3ccc4c(c3)OCCO4)ccc21,1.1,0.8,27,18,0.7
CN1C(=O)/C(=C2\SC(N3CCCCCC3)=NC2=O)c2ccccc21,1.4,2.7*,45,-170,0.6
CCOc1ccc(NC(=O)CCCOc2cc(=O)n(C)c3ccccc23)cc1,0.9,0.3,26,71*,0.7
CCOC(=O)c1oc2ccccc2c1CN1CCN(c2ccccc2)CC1,1.5,0.5,52*,48,0.5
O=C(NCc1ccco1)C1CCCCN1S(=O)(=O)c1ccc(F)cc1 (stereo not given),1.1,0.7,61*,31,0.4
N#Cc1cc2c(nc1SCC(=O)Nc1sc3c(c1C#N)CCC3)CCCC2,1,0.8,3,19,1
CC(c1ccco1)N(C(=O)c1ccc(C#N)cc1)c1ccccn1 (stereo not given),0.8,0.9,19,7,0.8
C/C(=C\C(=O)c1ccc(Br)cc1)NCc1ccc(C)cc1,0.7,0.8,10,22,0.9
Cc1cc(NC(=O)CCC(=O)N(c2ccccc2)C(C(=O)NC2CCCC2)c2cccs2)no1 (stereo not given),1.2,0.3,77*,70*,0.2
COc1ccc(C)cc1NC(=O)CSc1nnnn1Cc1ccccc1,0.8,1,29,4,0.7
Cc1c(NC(=O)c2cc3ccccc3oc2=O)c(=O)n(-c2ccccc2)n1C,0.9,1,-4,4,1
Cn1cc(C(=O)Nc2cccc(F)c2)cn1,0.8,1,4,0,1
CCOC(=O)CNC(=O)CSc1nnc(Cn2c(=O)sc3ccccc32)n1-c1ccccc1C,1.4,0.7,5,28,0.9
Cc1nn(-c2ccccc2)c2c1C1(C(=O)N(C(C)C)c3ccccc31)C(C#N)=C(N)O2 (stereo not given),1,0.5,48,46,0.5
Nc1ccc(S(=O)(=O)c2cccc(N)c2)cc1,1,2.4*,15,-142,0.8
CCC(C)(C)NC(=O)C(c1cccn1C)N(C(=O)Cn1nnc2ccccc21)c1ccccc1OC (stereo not given),1.6,0.9,-2,6,1
COc1c(Cl)cc(Cl)cc1/C=N/n1cnnc1,1.2,1,-2,-1,1
O=C(NCc1ccccc1)N1CCN(c2ccccc2F)CC1,0.9,0.9,62*,14,0.4
COCCn1cc(C(=O)N2CCC(C)CC2)c2c3ccccc3n(C)c2c1=O,1.5,1,-7,4,1.1
O=C(Nc1ccc2c(c1)OCO2)C1CCCN(c2nc3ccccc3s2)C1 (stereo not given),1,0.5,48,54*,0.5

# Source: PubChem (Sanford-Burnham Center for Chemical Genomics)
